# Compound activity (PubChem BioAssay)
# HepG2 tox – kills HepG2 cells in TGF-b inhibitor counter-screen | HepG2 CAGA-GFP viability, ATP luminescence, 18 h | Potency, µM (titrated, usually from 46.1 µM), for the others: top-dose activity change, negative = cytotoxicity, actives largely listed as cytotoxic | 0.76% of 410,000 active; note: potency is the fitted concentration of half-maximal effect
#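 CellTiter-Glo luminescence gave cytotoxicity after 18 hours at 37 degrees C. The cells were HepG2 CAGA-GFP in 1% FBS DMEM, stimulated with 500 pg/mL TGF-beta after compound addition. %Activity was normalised to no-cell wells (complete cell-killing) and DMSO (no toxicity), and curves were fitted and classified.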
# IL-1B inflam inh – inflammasome signaling inhibition, IL-1 beta readout. AID 743279. THP-1 LPS/ATP IL-1B secretion, AlphaLISA, 16 h; active compounds read low. activity change, % at 57.5 µM. 4.7% of 360,000 active; in the data active = activity change below about -50%; inconclusive = mostly about -30% to -49%; note: % is set by controls: 0 for no effect and ±100 for the full control effect
#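 THP-1 cells pretreated 1 hr with compounds (up to 57.5 uM final), then stimulated with LPS (250 ng/mL final) plus ATP (1.25 mM final); secreted IL-1B measured by AlphaLISA after 16 hr, decreased signal indicating inhibition.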
# HT1080 IDH1KD tx – toxicity to HT-1080 IDH1 knockdown cells (counter line). HT-1080 IDH1 knockdown viability, ATP luminescence, 48 h. Potency, µM (top dose mostly 46.1 µM), without a hit: at the highest dose activity, negative = toxicity, usual class: cytotoxic. 2% of 360,000 active;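 note: potency is the fitted concentration of half-maximal effect; 0% = DMSO wells and -100% = cell-free medium wells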
#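 In this qHTS, HT-1080 cells depleted of IDH1 are exposed for 48 h at 37 °C to compound titrations. Toxicity is scored from CellTiter-Glo luminescence, with DMSO as full viability and medium alone as none.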
# HT1080NT lethal – kills 2HG-producing HT-1080-NT fibrosarcoma cells | HT-1080-NT fibrosarcoma viability, CellTiter-Glo ATP luminescence, 48 h | Potency, µM (highest dose often 46.1 µM), without a hit: top-dose activity, negative = less viability, hits mostly cytotoxic | 1.6% of 360,000 active | AID 686970;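 note: NT is the 2HG producing partner of a matched IDH1 knockdown line; potency is the fitted concentration of half-maximal effect; 0% = DMSO-treated cells and -100% = media-only wells without cells; nearly all actives have a fitted effect of over 55% in size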
#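 Viability by CellTiter-Glo luminescence after 48 h compound exposure at 37C of HT-1080-NT cells (750/well, RPMI, 5% FBS). % activity scaled between DMSO wells and medium-only wells, then curve-fitted and categorized by curve class.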
# TGFb inhibitor – TGF-b pathway inhibition. HepG2 CAGA-GFP TGF-b/SMAD3 reporter, GFP fluorescence, 18 h; TGF-beta stimulated, 500 pg/mL final. Potency, µM (doses to about 46.1 µM), without a hit: at the highest dose activity, negative = inhibition, usual class: inhibitors. 1.2% of 410,000 active. AID 588855; note: potency is the fitted concentration of half-maximal effect; % is set by controls: 0 for no effect and ±100 for the full control effect; nearly all actives have a fitted effect of over 65% in size
#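 HEPG2 CAGA-GFP cells (1000/well, DMEM with 1% FBS) were pre-incubated 2 h at 37 degrees C, given compound by pin tool, then stimulated with TGF-beta at 500 pg/mL final for 18 h before per-cell GFP fluorescence imaging.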
# Giardia kill – kills Giardia lamblia. activity change, % at 7.66 µM, hits read low. 0.15% of 340,000 active. AID 540267. Giardia lamblia trophozoite viability; in the data active = activity change below about -80%; inconclusive = between about -30% and that limit;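 note: parasites exposed to compound for two days anaerobically before the ATP read; % is set by controls: 0 for no effect and ±100 for the full control effect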
#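 Viability, read as ATP luminescence: trophozoites at 100 cells/well, compound added, 48 hrs anaerobic at 37 deg C, then 15-30 min room-temperature development before reading.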
# Starred values were filed as active, the others as inactive; u = inconclusive; x = no result given; [ ] = remark or other dose. Hits are enriched below; roughly 6.5% of the tested compounds scored in any of these assays. Unless noted, calls come from the whole dose curve; as a rule, active = well fitted curve in the direction sought with a large enough effect; inconclusive = small, poorly fitted or top-dose-only effect, or another doubt; inactive = no such curve, though single readings can be large; an effect the other way counts as inactive or inconclusive.
SMILES,HepG2 tox,IL-1B inflam inh,HT1080 IDH1KD tx,HT1080NT lethal,TGFb inhibitor,Giardia kill
Cn1nnnc1SCC(=O)Nc1ccc(C(=O)N2CCN(Cc3ccccc3F)CC2)cc1,3.9%,-5.0,0.0%,16.8%,2.4%,8.8
COc1ccc(NC(=O)CCCS(=O)(=O)c2nc(-c3ccccc3OC)cc(C(F)(F)F)n2)c(OC)c1,-5.2%,x,x,x,-11.3%,x
CCC(C)N1C(=O)CCC1C(=O)O (configuration not stated),3.3%,6.3,-0.2%,1.2%,-1.1%,0.7
Fc1cccc(NC(=S)Nc2ccc(Br)cc2)c1,-40.6%,-29.3,u,u,u,-7.8
C[C@]12C=CC(=O)C=C1CC[C@@H]1[C@@H]2[C@@H](O)C[C@@]2(C)[C@H]1CC[C@]2(O)C(=O)CO,-15.5%,-54.8*,27.2%,48.0%,22.3%,6.4
Cc1ccc2nc(/C(C#N)=C/c3ccc(-c4cccc(Cl)c4)o3)[nH]c2c1,8.91µM*,x,x,x,-0.9%,x
Cc1sc2ncnc(NCC3COc4ccccc4O3)c2c1C (configuration not stated),-30.9%,-2.9,u,-13.7%,u,2.6
O=C(Nc1ccc(Cl)cc1)N1CCCN(Cc2ccccc2F)C1,-53.9%,u,12.6µM*,u,7.4%,-7.5
COC(=O)N1C(=O)[C@](Cc2ccccc2)(c2ccccc2)N1C(=O)OC,-88.6%,-103.2*,-1.9%,0.2%,u,-5.0
Cc1ccccc1C1NC(=S)NC2=C1C(=O)CCC2 (configuration not stated),1.2%,30.7,-9.1%,-6.1%,-6.0%,-6.4
CCCCOCCCNC(=O)C[C@@H]1C[C@@]2(C(=O)OCC)CCC=C2N(Cc2cccc3ccccc23)C1=O,x,-67.4*,u,u,x,x
CCOc1cc(S(=O)(=O)Nc2cc(C)cc(C)c2)ccc1Cl,-101.3%,-58.8*,u,u,22.4µM*,5.5
O=C(COc1ccc(Cl)cc1)Nc1ncc([N+](=O)[O-])s1,-30.3%,-21.9,u,u,u,-86.4*
Cc1onc(-c2ccccc2Cl)c1C(=O)N1CCCCC1,-28.4%,12.7,-11.5%,-9.3%,4.3%,-5.5
O=C(CSc1ncnc2c1cnn2-c1ccc(F)cc1)NCC1CCCO1 (configuration not stated),-2.8%,-17.0,-5.9%,-4.0%,-15.1%,-14.7
COc1ccc(NC(=O)CCn2nc(-c3ccc(Cl)cc3)c3ccccc3c2=O)cc1,-8.2%,x,x,x,-0.4%,x
COC(=O)Cc1c[nH]c2cccc(OCC(O)CN(Cc3ccc([N+](=O)[O-])cc3)C(C)(C)C)c12 (configuration not stated),-38.9%,-7.1,-12.8%,1.0%,-17.7%,2.0
O=C(Cn1ncc(Cl)c(Cl)c1=O)Nc1ccc2c(c1)OCO2,-38.7%,-99.3*,18.4µM*,u,u,-16.6
CN(CC(=O)Nc1ccc(F)cc1)C(=O)c1cn(-c2ccccc2)nc1-c1cccs1,-27.5%,-59.8*,-1.8%,-9.7%,-27.5%,-3.0
CCOC(=O)C1CCCN(CCC(=O)Nc2ccc(Br)cc2)C1 (configuration not stated),-2.2%,-60.0*,-19.3%,-2.5%,2.0%,-16.0
O=C(CNC(=S)N(Cc1ccccc1F)C1CCCCC1)NCC1CCCO1 (configuration not stated),-42.2%,-68.2*,0.9%,-2.9%,-27.4%,9.3
CC(C)(C)c1ccc(C(=O)NCC(c2ccco2)S(=O)(=O)c2ccccc2)cc1 (configuration not stated),-25.3%,x,x,x,-20.2%,x
C(=N\Nc1nc2ccccc2[nH]1)/c1cccs1,-28.9%,-70.6*,-0.4%,-3.7%,-11.9%,16.8
Cc1cc(NC(=O)Nc2cccc([N+](=O)[O-])c2)no1,-0.7%,-5.7,3.6%,12.4%,-0.6%,-16.9
Cc1ccccc1CN1CCc2cc([N+](=O)[O-])ccc21,12.6µM*,-12.7,-13.3%,-1.7%,-17.5%,-14.5
SMILES,HepG2 tox,IL-1B inflam inh,HT1080 IDH1KD tx,HT1080NT lethal,TGFb inhibitor,Giardia kill
Cc1ccc(/C=C/C(=O)Nc2ccc(S(N)(=O)=O)cc2)o1,-1.2%,-0.7,0.5%,1.0%,11.6%,7.1
O=C(Nc1ccc([N+](=O)[O-])cc1NC(=O)c1ccccc1)c1ccccc1,1.4%,-3.3,-4.8%,9.8%,-7.0%,7.8
CCOC(=O)CNC(=O)Cn1c(C)cc2ccccc2c1=O,-2.0%,-65.3*,9.8%,8.3%,6.3%,-3.9
CCCC[n+]1c(/C=C/c2ccc(N(C)C)cc2)sc2ccccc21,-36.3%,x,x,x,u,x
CCCCCN1CC(=O)N2Cc3[nH]c4ccccc4c3C[C@H]2C1=O,-5.3%,-58.9*,-4.9%,13.3%,0.9%,0.4
Cc1cc2cc(CN(Cc3nnnn3C3CCCCC3)CC3CCCO3)c(=O)[nH]c2cc1C (configuration not stated),-10.0%,-65.9*,2.7%,4.6%,-26.1%,2.9
CCCCn1c(SCC(=O)NNC(=O)c2ccco2)nnc1-c1ccco1,0.9%,10.1,0.0%,-12.4%,-2.0%,7.0
CC[C@@]1(c2ccccc2C)C(=O)N(C(=O)OC)N1C(=O)OC,-11.1%,-58.1*,14.9%,8.7%,u,21.2
CCC1=Nc2cc(C(=O)NC3CCC(C)CC3)ccc2Sc2ccc(C)cc21 (configuration not stated),-29.9%,x,x,x,u,x
COc1ccc(-c2cn3ccccc3n2)cc1OC,-55.6%,22.1,u,u,-20.4%,u
N#Cc1nc(N2CCCC2)nc(N2CCCC2)n1,-12.1%,-91.5*,u,-18.0%,0.0%,7.4
CCCc1ccc(-c2cc(C(=O)NN3CCOCC3)c3ccccc3n2)cc1,-1.9%,-55.7*,u,-7.6%,0.1%,-13.0
COc1ccc(N(C)S(=O)(=O)c2cccc(C(=O)Nc3nc4ccccc4[nH]3)c2)cc1,10.2%,u,u,-21.7%,-18.1%,-21.3
CCOc1ccc2nc3sc(C(=O)N4CCN(C)CC4)c(N)c3cc2c1,-0.4%,u,-1.1%,-28.0%,26.7%,7.3
NC(=O)/C=C\C(=O)Nc1cccc(C(F)(F)F)c1,-33.8%,-104.8*,10µM*,u,u,3.4
O=C1OC(c2ccc3ccccc3c2O)(c2ccc3ccccc3c2O)c2ccccc21,-16.5%,-50.7*,u,-0.3%,u,10.6
O=C(Nc1nnc(C2CC2)o1)c1ccc(S(=O)(=O)N2CCCc3ccccc32)cc1,-6.3%,27.6,u,u,u,u
